GRK2 aptamer HTS – human GRK2 inhibition via aptamer displacement; P25098; bead flow cytometry, FAM-aptamer displacement from GRK2; inhibition of aptamer binding, % at 10 µM; 330,000 compounds, 0.59% hits; AID 488847;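 active = inhibition of aptamer binding above 40%, roughly 3 SD of noise, on plates passing a quality check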;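 also: median bead fluorescence of bound FAM aptamer so fluorescent compounds give negative values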
Beta2AR agonist – human beta-2 adrenergic receptor agonism by FAP; P07550; Am2.2-beta2AR cells, FAP receptor internalization, flow cytometry; response, % (no concentration beside the values); 340,000 compounds, 0.43% hits; AID 504454;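 active = response above a set limit, near 3 SD of response in nonfluorescent compounds, cut at about 42% in these data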
NadD inh – inhibitors of Staphylococcus aureus NadD; 360,000 compounds, 0.78% hits; inhibition, % at 20 µM; purified NadD enzyme, colorimetric absorbance read-out; AID 602399; in the data active = inhibition above about 26%
PP1 counter – counter-screen for PP5 inhibitors: inhibitors of human PP1-alpha; 320,000 compounds, 0.9% hits; P62136; purified PP1alpha, OMFP fluorescence; inhibition, % at 6.7 µM;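 active = inhibition above the mean inhibition of all tested compounds plus 3 SD, computed separately for each screening campaign, cut at about 15% in these data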
Target sequence (P62136 whole entry, looked up): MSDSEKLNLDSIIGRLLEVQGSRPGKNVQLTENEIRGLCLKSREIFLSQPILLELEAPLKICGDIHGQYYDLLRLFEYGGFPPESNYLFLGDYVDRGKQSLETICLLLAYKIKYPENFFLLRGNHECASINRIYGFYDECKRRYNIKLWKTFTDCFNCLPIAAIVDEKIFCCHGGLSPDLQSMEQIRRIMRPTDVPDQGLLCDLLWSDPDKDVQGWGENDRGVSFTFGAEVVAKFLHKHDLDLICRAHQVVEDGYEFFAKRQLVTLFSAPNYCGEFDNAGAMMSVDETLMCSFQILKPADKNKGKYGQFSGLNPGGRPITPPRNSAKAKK
Granule exo inh – lytic granule exocytosis inhibition. TALL-104 LAMP-1 surface exposure, flow cytometry; cells stimulated with thapsigargin and PMA. inhibition, % at 10 µM. 360,000 compounds, 0.66% hits. AID 651702;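 active = inhibition above about 55%, limit read from the data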
PP1 confirm – confirmation of human PP1 phosphatase inhibitors | shares compounds with PP1 counter | purified PP1alpha, OMFP substrate fluorescence | inhibition, % at 6.7 µM | 1,900 compounds, 52% hits | AID 2358;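 active = mean PP1 inhibition above a set limit taken from the earlier primary screen, cut at about 15% in these data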
PP5 counter – counter-screen for PP1 inhibitors: human PP5 phosphatase inhibition; shares compounds with PP1 counter; purified PP5c, OMFP fluorescence; inhibition, % at 6.7 µM; 1,900 compounds, 4% hits; AID 2360;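 active = mean PP5 inhibition over triplicate wells above about 9.5% taken from the earlier PP1 screen, limit read from the data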
A number is an active result; 0 = inactive; - = not tested or not shown. In the library only some 2.9% were active in any assay of this set; here they are far more common.

SMILES | GRK2 aptamer HTS | Beta2AR agonist | NadD inh | PP1 counter | Granule exo inh | PP1 confirm | PP5 counter
COc1cccc(N=Nc2c(=O)[nH]n3c(=O)c4c([nH]c23)CCC4)c1 | 0 | 0 | 0 | 19.8 | 0 | 15.9 | 0
O=c1[nH]c(C2CCN(S(=O)(=O)c3ccccc3)CC2)nc2c1nnn2Cc1c(F)cccc1Cl | 0 | 0 | 0 | 0 | 0 | - | -
O=C(O)C/C(=C\c1cccc(NC(=O)c2ccccc2Cl)c1)c1nc2ccccc2s1 | 0 | 0 | 0 | 0 | 0 | - | -
CSc1nc(N)nc2c1ncn2CC(=O)N[C@H](C)c1cccc2ccccc12 | 0 | 0 | 0 | - | 0 | - | -
Cc1cccc(C(O)c2ncc(-c3ccc(F)cc3)[nH]2)c1C (configuration not stated) | - | - | 0 | - | 0 | - | -
CC[C@@H]1CC=C[C@H]2[C@H]1C(=O)N(Cc1ccccc1)[C@H]2c1ccc(C(F)(F)F)cc1 | 0 | 0 | 0 | 0 | 0 | - | -
CN(CC(=O)Nc1cccc(F)c1)C(=O)C1CCC(C(=O)N(C)CC(=O)Nc2cccc(F)c2)CC1 (configuration not stated) | - | 0 | 0 | - | 0 | - | -
Cc1cccc(NC(=O)CN2C(=O)N/C(=C/c3cc(C)n(-c4ccncc4)c3C)C2=O)c1 | 0 | 0 | 0 | 19.0 | 0 | 0 | 0
CCn1c(CC(=O)Nc2ccc(C)cc2)nnc1SCC(=O)N1CCOCC1 | 0 | 0 | 0 | 26 | 0 | 0 | 0
CCCNC(=O)c1ccc2c(=O)c(O)c(-c3ccc(C)cc3)[nH]c2c1 | 0 | 0 | 0 | 0 | 0 | - | -
COc1ccccc1N1CCN(C(=O)CCCN2C(=O)c3cccc4cccc(c34)C2=O)CC1 | 0 | 0 | 0 | 0 | 0 | - | -
CCc1nnc(NC(=O)c2ccc(S(=O)(=O)N(CC)Cc3ccccc3)cc2)o1 | 0 | 0 | 0 | 36 | 0 | 32 | 0
CCOC(=O)C1=C(c2ccccc2)NC(N)=NC1c1ccc(OCc2ccc(C(=O)OC)cc2)cc1 (configuration not stated) | 0 | 0 | 0 | 44 | 0 | 31 | 0
COc1ccc(C(=O)Nc2ccc(-c3nnn(CC(=O)NCc4ccco4)n3)cc2)cc1 | 0 | 0 | 0 | 20 | 0 | 24 | 0
CCOc1ccc(/C=N/NC(=O)c2cc(-c3ccco3)nc3ccccc23)cc1 | 0 | 0 | 0 | 0 | 0 | - | -
Cc1cccc(N2C(=O)C(O)=C(C(=O)c3cccs3)C2c2cccc(Oc3ccccc3)c2)n1 (configuration not stated) | 0 | 0 | 0 | 25 | 0 | 25 | 0
O=C(N/N=C/c1cccc([N+](=O)[O-])c1)c1cc(-c2ccc3c(c2)OCO3)n[nH]1 | 0 | 0 | 0 | 20 | 0 | 25 | 0
CC1(OC(=O)c2ccco2)C(=O)C=C2C=C(c3ccsc3)OC=C2C1=O (configuration not stated) | 0 | - | - | 18.5 | - | 0 | 0
Cc1cccc(-n2c(-c3ccncc3)n[nH]c2=S)c1C | 0 | 0 | 0 | 19 | 0 | 0 | 0
Cc1noc(/C=C/c2ccco2)c1S(=O)(=O)N1CCC(C(=O)N2CCc3ccccc3C2)CC1 | 0 | 0 | 47 | 19 | 0 | 26 | 0
COc1ncccc1C(=O)N1CCCC(N2CCN(c3cccc(Cl)c3)CC2)C1 (configuration not stated) | 0 | 0 | 0 | 49.4 | 0 | 0 | 0
COc1ccc(C2NCCc3c2[nH]c2ccccc32)cc1CN1CCc2cc(OC)c(OC)cc2C1C (configuration not stated) | - | 0 | 0 | - | 0 | - | -
CCOC(=O)C1(Cc2cccc(Cl)c2)CCCN(C(=O)CN2C(=O)CSC2=O)C1 (configuration not stated) | 0 | 0 | 0 | 19 | 0 | 0 | 0
O=C(Nc1ccccc1)c1ccc2nc(-c3ccco3)c(-c3ccco3)nc2c1 | 0 | 0 | 0 | 21 | 0 | 0 | 0
CC(=O)c1ccc(NC(=O)c2ccc3nc(-c4ccco4)c(-c4ccco4)nc3c2)cc1 | 0 | 0 | 93 | 34 | 0 | 25 | 0
SMILES | GRK2 aptamer HTS | Beta2AR agonist | NadD inh | PP1 counter | Granule exo inh | PP1 confirm | PP5 counter
O=C1OC(c2ccccc2)c2ccc3ccccc3c21 (configuration not stated) | 0 | 0 | 0 | 19 | 0 | 0 | 0
Cc1ccccc1C(=O)Nc1cccc(C(=O)N/N=C/c2cc(Cl)cc([N+](=O)[O-])c2O)c1 | 0 | 0 | 0 | 19 | 0 | 18 | 0
COCCN1C(=O)N[C@H](c2cccc(C(F)(F)F)c2)C(C(=O)OC)=C1C | - | - | - | 0 | - | - | -
O=C(Nc1cccc(Cl)c1)c1ccc(NCCCN2CCOCC2)c([N+](=O)[O-])c1 | 0 | 0 | 0 | 0 | 0 | - | -
COc1ccc2[nH]c(=O)c(CN(CCO)S(=O)(=O)c3c(C)ccc4nsnc34)cc2c1 | 0 | 0 | 0 | 55 | 0 | 0 | 0
CCN1CCN(S(=O)(=O)c2ccc(Cl)c(C(=O)Nc3ccccc3N3CCCCC3)c2)CC1 | 0 | 0 | 0 | 23 | 0 | 0 | 0
Nc1nc(Cn2nnc(-c3ccccc3Cl)n2)nc(N2CCOCC2)n1 | 0 | 0 | 0 | 0 | 0 | - | -
COc1cnc(-c2ccccn2)nc1Oc1c(C)cccc1C | 0 | 0 | 0 | 19 | 0 | 25 | 0
CN1CCN(c2ccc(NC(=O)c3cc4ccccc4o3)cc2)CC1 | - | 0 | 0 | 0 | 0 | - | -
CCOC(=O)C1(C)C=C(Nc2ccccc2)C(=O)N1c1ccccc1 (configuration not stated) | 0 | 0 | 0 | 29.1 | 0 | 0 | 0
CCc1ccc(NS(=O)(=O)c2ccc3[nH]cc(C(=O)N4CCc5ccccc54)c(=O)c3c2)cc1 | 41 | 0 | 0 | 19 | 0 | 0 | 0
O=[N+]([O-])c1ccc(NN=Cc2ccccc2O)nc1 | - | 0 | 0 | - | 0 | - | -
COCCN(CC(=O)Nc1ccccc1C(F)(F)F)C(=O)c1ccc(-n2cccn2)cc1 | 0 | 0 | 0 | 0 | 0 | - | -
O=c1[nH]n2c(=O)c3c([nH]c2c1N=Nc1cccc(C(F)(F)F)c1)CCCC3 | 0 | 0 | 0 | 25.5 | 0 | 24.4 | 0
O=C1CCCc2oc3c(cc(NS(=O)(=O)c4ccc5c6c(cccc46)C(=O)N5)c4ccccc43)c21 | 0 | 0 | 0 | 20 | 0 | 0 | 0
CC(NC(=O)COC(=O)CN1C(=O)c2ccccc2C1=O)c1ccccc1 (configuration not stated) | 0 | 0 | 0 | - | 0 | - | -
O=C(Nc1nc2c(s1)CN(Cc1ccccc1)CC2)C1CCC1 | 0 | 0 | 0 | 0 | 0 | - | -
COC(=O)c1ccc(CNC(=O)c2ccc(COc3ccccc3)cc2)cc1 | 0 | 0 | 0 | 26 | 0 | 24 | 0
Cc1ccc(C(C)C)c(OCc2ccc(C(=O)N/N=C/c3cccc(O)c3O)cc2)c1 | 0 | 0 | 0 | 23.2 | 0 | 17.7 | 0
CCOC(=O)CNC(=O)C(CC(C)C)NC(=O)C1CCCCC1 (configuration not stated) | 0 | 0 | 0 | 0 | 0 | - | -
Cc1nc(C)c(-c2csc(NCc3ccco3)n2)s1 | 0 | 0 | 0 | 0 | 0 | - | -

Screening data: PubChem BioAssay, several laboratories
